Measured values reported in PubChem BioAssay (Tox21).
Inconclusive results are not listed. Activity calls are given as the source filed them. Unless noted, calls follow the shape of the dose curve; as a rule, active = well fitted curve in the direction sought with a large enough effect in the repeat runs; inconclusive = weak or mixed curves; inactive = no such curve, though single readings can be large; an effect the other way counts as inactive or inconclusive.

Columns and labels:
[1] = A CellTox Green Cytotoxicity Assay to monitor cytotoxicity in HepG2 cells - 40 hour (AID 1224879); also: nearly all actives have a fitted effect of over 40% in size
Outline: (§1)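 Fluorescent DNA-binding dye, 600 HepG2 cells/well, 5 h preincubation then compound in DMSO; same plates read at 0–40 h, 37 C.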

[2] = qHTS RealTime-Glo MT Cell Viability Assay in HEK293 cells - 0 hour (AID 1224880); also: top concentration of the series differs between compounds; nearly all actives have a fitted effect of over 45% in size
Outline: (§2)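 Measured as luminescence from the same continuously cultured HEK293 wells at successive time points (0, 8, 16, 24, 32, 40 h) after compound addition. Reagent present from seeding; dosing at 5 h; incubation 37 C.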

[3] = A CellTox Green Cytotoxicity Assay to monitor cytotoxicity in HEK293 cells - 32 hour (AID 1224881); also: nearly all actives have a fitted effect of over 40% in size
Outline: (§3)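 Homogeneous no-lysis format: HEK293 cell suspension mixed with CellTox Green reagent, seeded, incubated 5 h at 37 C/5% CO2, then dosed by pintool with compound in DMSO.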

[4] = A CellTox Green Cytotoxicity Assay to monitor cytotoxicity in HepG2 cells - 0 hour (AID 1224882); also: nearly all actives have a fitted effect of over 35% in size
Outline: as §1

[5] = A CellTox Green Cytotoxicity Assay to monitor cytotoxicity in HepG2 cells - 32 hour (AID 1224883); also: nearly all actives have a fitted effect of over 50% in size
Outline: as §1

[6] = A CellTox Green Cytotoxicity Assay to monitor cytotoxicity in HEK293 cells - 8 hour (AID 1224884); also: nearly all actives have a fitted effect of over 35% in size
Outline: as §3

[7] = qHTS RealTime-Glo MT Cell Viability Assay in HepG2 cells - 16 hour (AID 1224885); also: nearly all actives have a fitted effect of over 50% in size
Outline: (§4)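 Viability was tracked continuously by NanoLuc luminescence from prosubstrate reduced by living HepG2 cells, at successive time points over 40 h of compound exposure. Cells with reagent were preincubated 5 h at 37 °C before compound addition.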

[8] = qHTS RealTime-Glo MT Cell Viability Assay in HEK293 cells - 24 hour (AID 1224886); also: top concentration of the series differs between compounds; nearly all actives have a fitted effect of over 50% in size
Outline: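 Viability tracked continuously by luminescence as live cells reduce a prosubstrate for NanoLuc; HEK293 cells preincubated 5 h, compound-treated at 37 C, and read at 0, 8, 16, 24, 32 and 40 h.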

[9] = qHTS RealTime-Glo MT Cell Viability Assay in HEK293 cells - 8 hour (AID 1224887); also: top concentration of the series differs between compounds; nearly all actives have a fitted effect of over 50% in size
Outline: as §2

[10] = A CellTox Green Cytotoxicity Assay to monitor cytotoxicity in HEK293 cells - 16 hour (AID 1224888); also: nearly all actives have a fitted effect of over 35% in size
Outline: as §3

[11] = A CellTox Green Cytotoxicity Assay to monitor cytotoxicity in HepG2 cells - 8 hour (AID 1224890); also: nearly all actives have a fitted effect of over 45% in size
Outline: as §1

[12] = qHTS assay to identify small molecule antagonists of the estrogen receptor alpha (ER-alpha) signaling pathway using the BG1 cell line in the presence of 0.1 nM 17-beta-estradiol - cell viability counter screen (AID 1259241); also: nearly all actives have a fitted effect of over 40% in size
Outline: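 Viability in VM7Luc4E2 cells after 22 hr compound exposure under 0.1 nM 17beta-estradiol stimulation, by CellTiter-Fluor.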

[13] = qHTS assay to identify small molecule antagonists of the androgen receptor (AR) signaling pathway using the MDA cell line in the presence of 0.5 nM R1881 - cell viability counter screen (AID 1259242); also: nearly all actives have a fitted effect of over 45% in size
Outline: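 Human breast carcinoma MDA-kb2 cells, cultured without CO2, receive compounds alongside 0.5 nM (final) R1881 agonist. After 16 hr at 37C, viability is taken as live-cell protease signal.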

[14] = molecular target: Androgen receptor (Homo sapiens) (UniProt P10275); assay: qHTS assay to identify small molecule antagonists of the androgen receptor (AR) signaling pathway using the MDA cell line in the presence of 0.5 nM R1881 (AID 1259243); also: nearly all actives have a fitted effect of over 50% in size
Sequence of Androgen receptor (Homo sapiens) (P10275 whole entry, looked up): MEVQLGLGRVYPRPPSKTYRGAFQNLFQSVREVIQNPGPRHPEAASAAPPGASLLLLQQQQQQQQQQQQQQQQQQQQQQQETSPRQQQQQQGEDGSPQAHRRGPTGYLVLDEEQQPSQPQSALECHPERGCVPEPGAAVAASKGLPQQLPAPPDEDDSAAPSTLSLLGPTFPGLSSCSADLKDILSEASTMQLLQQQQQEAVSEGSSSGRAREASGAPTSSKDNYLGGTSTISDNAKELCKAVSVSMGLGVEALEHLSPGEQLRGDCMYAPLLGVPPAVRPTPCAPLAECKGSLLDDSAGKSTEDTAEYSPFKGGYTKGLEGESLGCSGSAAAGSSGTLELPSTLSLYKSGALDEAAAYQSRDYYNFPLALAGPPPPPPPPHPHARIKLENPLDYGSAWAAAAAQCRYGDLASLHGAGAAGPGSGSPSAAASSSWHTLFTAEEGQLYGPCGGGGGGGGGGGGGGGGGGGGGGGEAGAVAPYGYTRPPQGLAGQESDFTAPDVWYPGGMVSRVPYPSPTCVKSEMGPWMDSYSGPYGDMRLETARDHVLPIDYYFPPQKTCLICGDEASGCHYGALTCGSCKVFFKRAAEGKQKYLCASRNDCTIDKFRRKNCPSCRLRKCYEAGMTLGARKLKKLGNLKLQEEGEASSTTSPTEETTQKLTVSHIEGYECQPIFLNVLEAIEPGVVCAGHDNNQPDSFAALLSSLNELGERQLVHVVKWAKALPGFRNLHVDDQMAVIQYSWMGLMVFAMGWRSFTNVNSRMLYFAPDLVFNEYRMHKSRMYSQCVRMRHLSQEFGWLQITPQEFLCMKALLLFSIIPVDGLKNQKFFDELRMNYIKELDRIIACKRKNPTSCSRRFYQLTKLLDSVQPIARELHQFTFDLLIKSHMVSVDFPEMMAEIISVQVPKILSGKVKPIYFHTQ
Outline: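 Cells: MDA-kb2 (MMTV-luc). Stimulus: 0.5 nM R1881. Time: 16 hr, 37C, no CO2. Detection: ONE-Glo luminescence after 30 min at RT.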

[15] = molecular target: Estrogen receptor (Homo sapiens) (UniProt P03372); assay: qHTS assay to identify small molecule antagonists of the estrogen receptor alpha (ER-alpha) signaling pathway using the BG1 cell line in the presence of 0.1 nM 17-beta-estradiol (AID 1259244); also: nearly all actives have a fitted effect of over 50% in size
Sequence of Estrogen receptor (Homo sapiens) (P03372 whole entry, looked up): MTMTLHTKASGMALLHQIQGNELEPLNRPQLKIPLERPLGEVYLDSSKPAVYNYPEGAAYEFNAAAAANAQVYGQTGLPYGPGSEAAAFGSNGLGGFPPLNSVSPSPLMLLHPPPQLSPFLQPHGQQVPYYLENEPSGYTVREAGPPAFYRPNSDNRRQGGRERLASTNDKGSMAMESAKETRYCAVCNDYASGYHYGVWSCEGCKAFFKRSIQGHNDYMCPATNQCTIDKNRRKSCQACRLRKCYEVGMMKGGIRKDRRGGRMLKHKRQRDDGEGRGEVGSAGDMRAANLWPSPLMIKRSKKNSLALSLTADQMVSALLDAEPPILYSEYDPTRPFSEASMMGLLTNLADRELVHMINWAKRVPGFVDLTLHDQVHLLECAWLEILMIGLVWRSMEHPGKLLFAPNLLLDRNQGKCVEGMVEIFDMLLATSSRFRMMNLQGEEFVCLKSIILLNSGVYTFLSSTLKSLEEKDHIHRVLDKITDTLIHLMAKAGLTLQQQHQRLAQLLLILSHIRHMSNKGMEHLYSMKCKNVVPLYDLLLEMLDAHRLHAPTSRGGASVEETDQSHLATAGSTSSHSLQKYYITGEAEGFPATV
Outline: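 Seeding of stripped-serum-adapted VM7Luc4E2 cells, 24 h attachment, compound transfer, then 0.1 nM final 17beta-estradiol; after 22 h incubation, ONE-Glo reagent and luminescence reading.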

[16] = qHTS assay to identify small molecule HDAC inhibitors (AID 1259364);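 also: wild-type HCT-116 cells with endogenous class I/II HDAC activity; top concentration of the series differs between compounds; nearly all actives have a fitted effect of over 45% in size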
Outline: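 After a 2 hr compound incubation (37C, 5% CO2), HCT-116 cells seeded at 1,500/well the day before received HDAC-Glo reagent; signal read as luminescence after 30 min at room temperature.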

[17] = qHTS assay to identify small molecule HDAC inhibitors - cell viability counter screen (AID 1259365)
Outline: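 Cytotoxicity was gauged in wild-type HCT-116 cells after a brief 2hr treatment with DMSO-dissolved compounds at 37C and 5% CO2, using CellTiter-Glo luminescence developed for 30min at room temperature.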

[18] = qHTS RealTime-Glo MT Cell Viability Assay in HepG2 cells - 0 hour (AID 1224889); also: nearly all actives have a fitted effect of over 50% in size
Outline: as §4

[19] = qHTS assay to identify small molecule phospholipidosis (PLD) inducers (AID 1259344; active = well fitted curve in the direction sought with a large enough effect; an effect the other way counts as inactive or inconclusive)
Outline: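 Read-out is LipidTOX Red fluorescence (ex 595/em 615) imaged in HepG2 cells after 24 h compound exposure at 37 C, with Hoechst nuclear counterstain (ex 352/em 461) allowing per-cell normalisation.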
% is scaled to controls: 0 for no effect and ±100 for the full control effect.

CC(C)C(=O)Nc1cccc(C2CN3CCSC3=N2)c1 (stereo not given)
inactive: Potency [1] | Potency [2] | Potency [3] | Potency [4] | Potency [5] | Potency [6] | outcome [7] | outcome [8] | outcome [9] | Potency [10] | Potency [11] | outcome [12] | outcome [13] | Potency [14] | outcome [15] | Potency [16] | outcome [17]

CCN(CC)CC(=O)Oc1ccc(NC(C)=O)cc1
inactive: Potency [1] | Potency [2] | Potency [3] | Potency [4] | Potency [5] | Potency [6] | outcome [7] | Potency [10] | Potency [18] | Potency [11] | outcome [12] | outcome [13] | Potency [14] | Potency [16] | outcome [17]

CC1(C)S[C@@H]2[C@H](NC(=O)Cc3ccccc3)C(=O)N2[C@H]1C(=O)O (tested in a mixture with another compound)
inactive: Potency [1] | Potency [3] | Potency [4] | Potency [5] | Potency [6] | outcome [7] | outcome [8] | outcome [9] | Potency [10] | Potency [11] | outcome [13] | outcome [15] | Potency [19] | Potency [16] | outcome [17]

CCCC(=O)C(CC)Sc1ccoc1C (stereo not given)
inactive: Potency [2] | Potency [4] | Potency [6] | outcome [8] | outcome [9] | Potency [10] | Potency [11] | outcome [12] | outcome [13] | Potency [14] | outcome [15] | Potency [16] | outcome [17]

c1cc2ccc3ccc4ccc5cccc6c(c1)c2c3c4c56
inactive: cytotoxicity increase [1] -16.7% [at 2.72 µM] | activity change, negative = cytotoxicity [2] -3.02% [at 2.72 µM] | cytotoxicity increase [3] -14.8% [at 2.72 µM] | cytotoxicity [4] -21.2% [at 2.72 µM] | cytotoxicity increase [5] -14.8% [at 2.72 µM] | cytotoxicity increase [6] -10.4% [at 2.72 µM] | activity change, negative = cytotoxic [7] 0.567% [at 2.72 µM] | activity change, negative = cytotoxicity [8] 0.461% [at 2.72 µM] | activity change, negative = cytotoxicity [9] -6.75% [at 2.72 µM] | activity change [10] -11.1% [at 2.72 µM, hits give high values] | activity change, negative = cytotoxicity [18] 3.24% [at 2.72 µM] | cytotoxicity increase [11] -16.5% [at 2.72 µM] | activity change, negative = cytotoxicity [12] 10.7% [at 3.27 µM] | viability change, negative = cytotoxic [13] 1.62% [at 3.26 µM] | activity change, negative = inhibition [16] -0.743% [at 3.27 µM] | activity change, negative = cytotoxicity [17] 2.08% [at 3.27 µM]

CCc1ccc(CC)cc1
inactive: Potency [1] | Potency [2] | Potency [3] | Potency [4] | Potency [5] | Potency [6] | outcome [7] | outcome [8] | outcome [9] | Potency [10] | Potency [18] | Potency [11] | outcome [13] | outcome [15] | outcome [17]

CC1(C)CC(N)CC(C)(C)N1
inactive: Potency [1] | Potency [3] | Potency [4] | Potency [5] | Potency [6] | outcome [7] | outcome [8] | outcome [9] | Potency [10] | Potency [11] | outcome [12] | outcome [13] | Potency [16] | outcome [17]

CCCC(=O)OC
inactive: Potency [1] | Potency [2] | Potency [3] | Potency [4] | Potency [5] | outcome [7] | outcome [8] | outcome [9] | Potency [10] | Potency [18] | outcome [12] | outcome [13] | outcome [15] | Potency [16] | outcome [17]
